# Results published in the supplement of paper PMC7393113.
# Values joined by “and” are separate entries in the source; they are usually repeats but may differ in a detail not shown here. Equal values may be shown once. Where a name gives a salt, the structure may show the parent alone. ± gives the standard deviation of the averaged measurements.
# Tested on: iBMDM (immortalised mouse bone-marrow-derived macrophages), LPS-stimulated
# Assay: mitochondrial superoxide (MitoSOX fluorescence) fold increase over unstimulated control; higher = more LPS-induced mitochondrial ROS (less inhibition)
# Details: inhibitor concentration: 500 nM; LPS: 100 ng/ml; time after LPS: 2 h
# Outline: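 Mitochondrial superoxide was expressed as fold induction over untreated macrophages. Immortalised mouse bone-marrow-derived macrophages were pretreated with kinase inhibitors (500 nM) for 30 min, loaded with 1 μM MitoSox for 10 min and stimulated with LPS (100 ng/ml). MitoSox fluorescence (excitation 510 nm, emission 580 nm) was read hourly over 4 h, and the three replicates were averaged.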
row,Structure (SMILES),mitochondrial superoxide
1,O=C(O)c1ccc(Nc2ncc3c(n2)-c2ccc(Cl)cc2C(c2c(F)cccc2F)=NC3)cc1,1.45 ± 0.044
2,CNC(=O)c1cc(Oc2ccc(NC(=O)Nc3cc(C(C)(C)C)nn3-c3ccc4ncccc4c3)c(F)c2)ccn1 [DCC-2036 (Rebastinib)],1.33 ± 0.075
3,C#Cc1cccc(Nc2ncnc3cc(OCCOC)c(OCCOC)cc23)c1 [Erlotinib HCl (OSI-744)],1.66 ± 0.076
4,CN1CCN(c2nc(C3=C(c4c[nH]c5ccccc45)C(=O)NC3=O)c3ccccc3n2)CC1 [Sotrastaurin],1.55 ± 0.039
5,Cc1cc(C)c(/C=C2\C(=O)Nc3ccccc32)[nH]1 [Semaxanib (SU5416)],1.22 ± 0.029
6,C=CC(=O)Nc1cccc(Nc2nc(Nc3ccc(OCCOC)cc3)ncc2F)c1,1.24 ± 0.072
7,CN(c1ncccc1CNc1nc(Nc2ccc3c(c2)CC(=O)N3)ncc1C(F)(F)F)S(C)(=O)=O,1.34 and 1.11
8,O=c1cc(-c2cccc3c2Sc2ccccc2S3)oc(N2CCOCC2)c1,1.48 ± 0.063
9,O=C(O)[C@]1(Cc2cccc(Nc3nccs3)n2)CC[C@@H](Oc2cccc(Cl)c2F)CC1,1.39 ± 0.086
10,O=C1Nc2ccc(I)cc2C1=Cc1cc(Br)c(O)c(Br)c1,1.07 ± 0.074
11,CCN1CCN(Cc2ccc(-c3cc4c(N[C@H](C)c5ccccc5)ncnc4[nH]3)cc2)CC1,1.11 ± 0.04
12,Clc1ccc(Nc2nnc(Cc3ccncc3)c3ccccc23)cc1 [Vatalanib (PTK787) 2HCl],1.5 ± 0.09
13,C=CC(=O)Nc1cccc(Oc2nc(Nc3ccc(N4CCN(C)CC4)cc3OC)ncc2Cl)c1,1.53 ± 0.052
14,CCn1c(-c2nonc2N)nc2c(C#CC(C)(C)O)ncc(OC[C@H]3CCCNC3)c21,1.4 ± 0.027
15,CCNC(=O)Nc1ccc(-c2nc3c(c(N4CCOC[C@@H]4C)n2)CCN(C2COC2)C3)cc1,1.6 ± 0.039
16,Cc1ccc(NC(=O)c2ccc(CN3CCN(C)CC3)cc2)cc1Nc1nc(-c2cccnc2)cs1 [Masitinib (AB1010)],1.52 ± 0.067
17,Cn1cc(-c2ccc3nnc(Sc4ccc5ncccc5c4)n3n2)cn1,1.4 ± 0.04
18,"CCCS(=O)(=O)Nc1ccc(F)c(C(=O)c2c[nH]c3ncc(-c4ccc(Cl)cc4)cc23)c1F [Vemurafenib (PLX4032, RG7204)]",1.16 ± 0.015
19,CN1CCN(c2ccc3nc(-c4c(N)c5c(F)cccc5[nH]c4=O)[nH]c3c2)CC1 [Dovitinib (TKI-258) Dilactic Acid],1.32 ± 0.03

row,Structure (SMILES),mitochondrial superoxide
1,CCCCCCCCCCCCc1ccc(S(=O)(=O)Nc2nncs2)cc1,1.2 ± 0.016
2,C[C@@H]1COCCN1c1cc(C2(S(C)(=O)=O)CC2)nc(-c2cccc3[nH]ccc23)n1,1.244 ± 0.0093
3,O=C(Nc1cccc(Nc2ncc(Br)c(NCCc3cnc[nH]3)n2)c1)N1CCCC1,1.11 ± 0.043
4,O=C(NOCC(O)CO)c1cc(Br)c(F)c(F)c1Nc1ccc(I)cc1F (configuration not stated),1.3 ± 0.054
5,O=C(Nc1c[nH]nc1-c1nc2ccc(CN3CCOCC3)cc2[nH]1)NC1CC1,1.42 ± 0.033
6,CNC(=O)c1ccc(-c2cnc3ncc(Cc4ccc5ncccc5c4)n3n2)cc1F,1.36 ± 0.16
7,COc1cc2nccc(Oc3ccc(NC(=O)Nc4ccc(F)cc4F)c(F)c3)c2cc1OC,1.27 ± 0.071
8,COc1cc(Nc2ncc(F)c(Nc3ccc4c(n3)NC(=O)C(C)(C)O4)n2)cc(OC)c1OC,1.14 ± 0.016
9,CCc1cncnc1N1CCN(Cc2nc3ccc(C(F)(F)F)cc3[nH]2)CC1,1.23 ± 0.037
10,Cc1nc(NC(=O)N2CCC[C@H]2C(N)=O)sc1-c1csc(C(C)(C)C)n1,1.43 ± 0.015
11,CCN1CCN(Cc2ccc(Nc3ncc(F)c(-c4cc(F)c5nc(C)n(C(C)C)c5c4)n3)nc2)CC1,1.25 ± 0.02
12,N#C/C(=C(/N)Sc1ccc(N)cc1)c1ccccc1C(F)(F)F,1.42 ± 0.092
13,CS(=O)(=O)c1ccc(-c2cnc(N)c(C(=O)Nc3ccccc3)n2)cc1,1.46 ± 0.052
14,CNC(=O)c1cc(Oc2ccc(NC(=O)Nc3ccc(Cl)c(C(F)(F)F)c3)c(F)c2)ccn1 [Regorafenib (BAY 73-4506)],1.68 ± 0.057
15,O=C1c2ccccc2-c2n[nH]c3cccc1c23,1.2 ± 0.15
16,Cc1ccc(-n2nc(C(C)(C)C)cc2NC(=O)Nc2ccc(OCCN3CCOCC3)c3ccccc23)cc1 [BIRB 796 (Doramapimod)],1.11 ± 0.024
17,Cc1ccc(NC(=O)c2ccc(CN3CCN(C)CC3)cc2)cc1Nc1nccc(-c2cccnc2)n1 [Imatinib Mesylate (STI571)],1.76 ± 0.045
18,Cc1ccc(C(=O)Nc2cccc(C(F)(F)F)c2)cc1Nc1nc(-c2cccnc2)nc2c1cnn2C,1.27 ± 0.013
